Rab9 promoter act: Rab9 promoter activation; Huh7 Rab9 promoter-luciferase reporter, luminescence, 24 h; Potency, µM (top dose mostly 9.22 µM), without a hit: at the highest dose activation, negative = inhibition, hits mostly activators; actives 2.8% (n = 320,000); AID 485297; further: % of control where 0% means no effect; nearly all actives have a fitted effect of over 60% in size
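Luminescence read-out: Huh7 cells stably expressing Rab9-luciferase, treated 24 h with compound at 37 °C, then lysed with luciferase reagent for 10 min at ambient before reading.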
FLuc modulator: firefly luciferase modulation, counter-screen for miR-21 project; purified FLuc, Km substrates, luminescence inhibition; Potency, µM (doses to about 57.5 µM), without a hit: top-dose activity change, negative = inhibition, most hits filed as inhibitors; actives 6.9% (n = 360,000); AID 588342;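 further: plate controls were vehicle for no effect and reference inhibitor for full effect; nearly all actives have a fitted effect of over 55% in size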
Target sequence (P08659 whole entry, looked up): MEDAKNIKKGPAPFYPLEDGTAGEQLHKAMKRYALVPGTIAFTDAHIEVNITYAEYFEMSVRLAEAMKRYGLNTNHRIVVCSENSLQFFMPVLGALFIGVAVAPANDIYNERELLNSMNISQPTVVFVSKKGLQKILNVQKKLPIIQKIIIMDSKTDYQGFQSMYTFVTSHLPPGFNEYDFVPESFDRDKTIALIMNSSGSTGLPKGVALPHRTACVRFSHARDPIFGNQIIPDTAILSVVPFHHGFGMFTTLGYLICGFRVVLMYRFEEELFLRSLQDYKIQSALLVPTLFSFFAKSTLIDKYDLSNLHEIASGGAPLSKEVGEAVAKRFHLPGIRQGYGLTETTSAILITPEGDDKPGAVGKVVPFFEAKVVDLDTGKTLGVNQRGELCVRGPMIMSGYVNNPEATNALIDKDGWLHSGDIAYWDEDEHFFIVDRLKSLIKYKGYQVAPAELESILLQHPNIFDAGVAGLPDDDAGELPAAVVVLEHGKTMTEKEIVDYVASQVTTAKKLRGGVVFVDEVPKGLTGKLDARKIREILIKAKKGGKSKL
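Purified P. pyralis luciferase, 10 nM final, with Km-level 10 uM D-luciferin and 10 uM ATP in 50 mM Tris acetate pH 7.5, 10 mM Mg acetate, 0.01% Tween-20, 0.05% BSA; 6-point qHTS titration about 60 µM downward; luminescence read.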
SMN2 splice up: SMN2 splice variant enhancement | HEK293 SMN2-luciferase splicing reporter, luminescence, 30-36 h | Potency, µM (titrated, usually from 46.1 µM), inactives show top-dose activity change, positive = activation, most hits filed as activators | actives 2.8% (n = 210,000) | AID 1458; further: % of control where 0% means no effect; nearly all actives have a fitted effect of over 55% in size
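HEK293 cells carry an SMN2 minigene-luciferase reporter in which exon 7 inclusion puts luciferase in frame. Cells were seeded at 2000 cells/well, attached for 10-12 hours, then exposed to compounds for 30-36 hours at 37C before ONE-Glo luminescence.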
ELG1 genotoxic: genotoxicity induction in ELG1-luciferase HEK293T cells | HEK293T ELG1-luciferase reporter, luminescence, 16 h | AID 504466 | Potency, µM (highest dose often 46 µM), inactives show top-dose activity change, positive = activation, usual class: activators | actives 1.3% (n = 330,000); further: % of control where 0% means no effect; nearly all actives have a fitted effect of over 60% in size
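16 hr compound incubation (37 °C, 5% CO2) of HEK293T cells carrying luciferase-tagged ELG1; luciferase then measured by ONE-Glo luminescence after 30 min at RT.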
NPC1 prom act: activators of NPC1 promoter; AID 485313; actives 2.4% (n = 320,000); Potency, µM (doses to about 9.22 µM), inactives show at the top dose activation, usual class: activators; Huh7 NPC1 promoter luciferase reporter, 24 h; further: % of control where 0% means no effect; nearly all actives have a fitted effect of over 60% in size
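Huh7 cells stably carrying NPC1 promoter–luciferase, plated in Opti-MEM with 10% FBS for 2 h, were exposed to compound in DMSO for 24 h at 37 °C; luciferase reagent was added for 10 min and luminescence read.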
The depositor's hits bear a star; u = inconclusive; x = not tested or not shown; [ ] = remark or other dose. Sampled rows, rich in hits. Any-hit rate of the full collection: about 7.4%. The call rests on the fitted dose curve; in most records, active means well fitted curve in the direction sought with a large enough effect; inconclusive means small, poorly fitted or top-dose-only effect, or another doubt; inactive means no such curve, though single readings can be large; an effect the other way counts as inactive or inconclusive. Potency means the concentration at half of the fitted maximal effect.

SMILES	Rab9 promoter act	FLuc modulator	SMN2 splice up	ELG1 genotoxic	NPC1 prom act
CC(OC(=O)c1ccc2c(c1)OCCO2)C(=O)c1ccccc1 (centres undefined)	0.5µM*	0.85µM*	x	u	0.71µM*
CSCCC(NC(=O)c1ccc(Cl)cc1Cl)C(=O)NNC(=O)c1ccncc1 (centres undefined)	-6%	15µM*	x	1%	-3%
C[n+]1c(/C=C/c2ccc(O)cc2)ccc2ccccc21	-2%	13µM*	x	3%	-7%
O=C(CC(=O)Nc1ccccc1F)Nc1ccccc1F	-4%	-9%	x	2%	0%
O=C(Nc1ccc(S(=O)(=O)N2CCCCCC2)cc1)c1[nH]ncc1[N+](=O)[O-]	u	17µM*	x	u	u
COc1ccc(C(C#N)=C2C=CC(=NO)C=C2)cc1	0%	17µM*	x	-4%	-1%
CC(NC(=O)c1cccc(S(=O)(=O)N2CCc3ccccc32)c1)c1ccco1 (centres undefined)	-4%	0%	x	-3%	-3%
COc1ccc(Nc2ncnc3sc(-c4ccccc4)cc23)cc1	3%	u	-19%	-3%	3%
Cc1ccc(Nc2nc(C3CC3)cs2)cc1	3.5µM*	3.8µM*	4µM*	8.2µM*	4µM*
O=C(Nc1cc2ccccc2oc1=O)c1ccccc1	0.18µM*	0.43µM*	0.89µM*	u	0.4µM*
NC(=O)c1nsc(C(=O)N(CC(=O)NC2CCCCC2)Cc2ccc(F)cc2)c1N	3%	u	x	u	-2%
COc1ccc(C)cc1NC(=O)Nc1cccc(OCc2cc(=O)n3ccc(C)cc3n2)c1	x	2.7µM*	x	x	x
O=C(Nc1ccc(Cl)cc1)Nc1ccccc1Sc1ncc([N+](=O)[O-])s1	u	12µM*	x	u	u
O=S(=O)(Nc1cccc(S(=O)(=O)N2CCCC2)c1)c1ccc(Cl)s1	-4%	x	x	-1%	1%
O=C(O)CN1C(=O)/C(=C\c2cccc(OCc3ccccc3F)c2)SC1=S	-3%	21µM*	x	5%	8%
Cc1ccccc1C(=O)Nc1ccccc1-c1nc(-c2ccccc2)no1	x	-6%	x	x	x
Cc1cc(=O)oc2cc(NC(=O)c3cccc(F)c3)ccc12	1.4µM*	-16%	x	13%	u
O=C(O)c1sc2cc(C(F)(F)F)cnc2c1-c1ccccn1	-4%	-11%	-9%	-1%	-7%
COC(=O)c1ccc2c(c1)NC(=O)CS2	-5%	-2%	3%	-1%	-6%
Cc1cccc(NC(=O)CC2CCC2)c1	4%	-11%	4%	5%	9%
O=C(NCC1CCCO1)c1cc2ccccc2cc1O (centres undefined)	u	24µM*	x	15%	u
CC(=O)N1CCN(C(=O)c2oc3ccccc3c2C)CC1	8%	3%	x	11%	0%
CCCc1cc(C(=O)NCCc2ccccc2)no1	2.2µM*	21µM*	13µM*	10µM*	2.2µM*
COC(=O)[C@@H](Cc1c[nH]c2ccccc12)NC(=O)c1ccc2c(c1)OCO2	3%	0.48µM*	x	u	1%
CC(/C=N/NC(=O)c1ccc(Br)cc1)=C\c1ccccc1	1%[1.84 µM]	u	12%	u	20%
SMILES	Rab9 promoter act	FLuc modulator	SMN2 splice up	ELG1 genotoxic	NPC1 prom act
Cn1c(SCc2cccc(Br)c2)nnc1-c1ccncc1	9%	1%	x	0%	-3%
O=C(Nc1ccc(Br)cc1)N1CCCCCC1	2.2µM*	11µM*	x	u	u
COc1ccc(CCNC(=O)CSc2nnc(Cc3cccn3C)n2C)cc1OC	-1%	2%	-61%	8%	-2%
CSc1nc(-c2ccc(Cl)cc2)c(C#N)c(=O)n1C	-7%	0%	-24%	-2%	-8%
O=C(Oc1ccc2c3c(c(=O)oc2c1)CCCC3)c1cccs1	-3%	17µM*	-10%	2%	-4%
Cc1ccc(NC(=O)c2ccc(OC(=O)COc3ccc(Cl)cc3C)cc2)cc1	3.5µM*	u	13µM*	u	4µM*
Oc1ccc2c(c1)OCO2	x	x	0%	x	x
CN(CC(=O)NCc1ccccc1Cl)S(=O)(=O)c1ccc2c(c1)n(C)c(=O)c(=O)n2C	-1%	0%	x	1%	-20%
CN(C)CCCNS(=O)(=O)c1cc(Cl)ccc1Cl	17%	6%	11%	18µM*	-1%
Cc1nn(C)c(C(=O)N2CCOCC2)c1Cl	5%	2%	-3%	-2%	0%
O=C(CSCC(=O)OCC(=O)c1ccc(Br)cc1)Nc1ccc(Br)cc1	-8%	17µM*	-6%	2%	-5%
Cc1ccccc1OCC(=O)Nc1cccc(N(C)S(C)(=O)=O)c1	19%	u	23%	4%	13%
CCCCOc1ccc(C(=O)Nc2ccc(S(=O)(=O)Nc3nc(C)cc(C)n3)cc2)cc1	x	u	-20%	x	x
CC(=O)COc1ccc2c(c1C)O/C(=C\c1ccco1)C2=O	u	5.4µM*	x	u	u
COc1ccc(C(c2c(O)cc(C)oc2=O)c2c(O)cc(C)oc2=O)cc1	-2%	-2%	-1%	-4%	-2%
CCN(CC(=O)Nc1cccc(OC)c1)CC(=O)Nc1ccc(C)cc1Cl	0%	4%	6%	-4%	-1%
COc1ccc(S(=O)(=O)Nc2cc(C(C)C)c(O)cc2C)cc1	0%	0%	7%	-3%	-3%
O=C(O)C(Cc1ccccc1)N1C(=O)c2cccc3cccc(c23)C1=O (centres undefined)	1%	-11%	x	-5%	-2%
Cc1ccc(OCC(=O)Nc2ccc(S(=O)(=O)N3CCCCC3)cc2)c([N+](=O)[O-])n1	0%	-2%	-13%	-11%	-9%
O=C(/C=C/c1ccccc1)Nc1ccc(NC(=O)c2cccs2)cc1	-2%	4%	x	u	1%
COc1ccc(-c2nc3ccc(NS(C)(=O)=O)cc3o2)cc1	x	2.7µM*	x	x	x
N/C(=N\N=C\c1ccc(Br)o1)c1nonc1N	1.3µM*	12µM*	x	u	2.5µM*
O=C(NC12CC3CC(CC(C3)C1)C2)c1ccc([N+](=O)[O-])o1	4%	u	x	-1%	1%
CC(OC(=O)CCCN=C1NS(=O)(=O)c2ccccc21)C(=O)NC1CCCCC1C (centres undefined)	-1%	2%	x	3%	-3%
CCOc1ccc(-c2cccc(NS(=O)(=O)c3ccccc3[N+](=O)[O-])c2)nn1	1%	3%	x	-1%	13%

Bioassay records: PubChem BioAssay, National Center for Advancing Translational Sciences (NCATS)
